The values that follow come from PubChem BioAssay (EPA / NIEHS).

The target of experiment [1] is rat Mineralocorticoid Receptor (MR), Nr3c2 (gene 25672) (UniProt P22199). The experiment in a line: NVS_NR_rMR: NovaScreen (NVS) Nuclear Receptor Binding Assay for rat Mineralocorticoid Receptor (MR) (AID 2283355). Summed up: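 Cell-free radioligand binding to mineralocorticoid receptor from adrenalectomized rat brain supernatant, scintillation counting after 24 h. Primary screen in duplicate at 25 uM; actives retested in concentration series. Loss of specific binding versus DMSO.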

For experiment [2], the system named is guinea pig Dopamine Transporter (DAT), gene 100714898. The experiment in a line: NVS_TR_gDAT: NovaScreen (NVS) Transporter Assay for guinea pig Dopamine Transporter (DAT) (AID 2283369).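 Note: active compounds lower bound radioligand signal relative to DMSO.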 The essentials: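 Cell-free striatal membrane prep (guinea pig), 2 h exposure, filtration + scintillation readout of radioligand binding. Single-point 25 uM duplicate; actives rerun singleton, top conc 50 uM.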

The target in experiment [3] is human Dopamine Transporter (DAT), SLC6A3 (gene 6531) (UniProt Q01959). As to the kind of experiment: NVS_TR_hDAT: NovaScreen (NVS) Transporter Assay for human Dopamine Transporter (DAT) (AID 2283374).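 Note: activity means loss of bound radioligand signal relative to DMSO.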 The essentials:
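Cell-free radioligand displacement binding at human DAT, 1 h after dosing, with filtration and scintillation counting. Primary screen in duplicate at 25 uM, actives then in concentration series. Loss of bound signal versus DMSO scored.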

The target of experiment [4] is rat Serotonin Transporter (SERT), Slc6a4 (gene 25553) (UniProt P31652). As to the kind of experiment: NVS_TR_rSERT: NovaScreen (NVS) Transporter Assay for rat Serotonin Transporter (SERT) (AID 2283375). The essentials: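 Radioligand displacement, filter scintillation readout; rat forebrain membrane prep, 1 h post-dose. Single-conc 25 uM duplicate screen, then concentration-response on actives. Loss of signal vs DMSO baseline.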

In experiment [5] the target is human Thyroid Receptor Alpha (TRa), THRA (gene 7067) (UniProt P10827). As to the kind of experiment: NVS_NR_hTRa_Antagonist: NovaScreen (NVS) Nuclear Receptor Binding Assay for human Thyroid Receptor Alpha Antagonism (TRa) (AID 2283362).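 Note: activity is loss of signal relative to DMSO baseline.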 The essentials: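 AlphaLISA chemiluminescent immunoassay readout, taken 1 h post-dosing in a cell-free system with extracted protein. Activity was scored as signal loss against DMSO negative control, from duplicate single-concentration (25 uM) testing followed by concentration-response follow-up.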

Experiment [6] addresses rat Androgen Receptor (AR), Ar (gene 24208) (UniProt P15207). The experiment in a line: NVS_NR_rAR: NovaScreen (NVS) Nuclear Receptor Binding Assay for rat Androgen Receptor (AR) (AID 2283366). Summed up:
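Cell-free radioligand binding on extracts of prostate from testosterone-pretreated rats, read by filter-based scintillation counting 18 h after dosing. Loss of bound signal fitted positively versus DMSO; primary screen in duplicate at 25 uM, actives followed up in concentration series.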

Experiment [7] deals with Estrogen receptor (Homo sapiens) (UniProt P03372). As to the kind of experiment: OT_ER_ERaERa_1440: Odyssey Thera (OT) 24-hour HEK293T Protein-Complementation Assay for Estrogen Receptor-alpha/-alpha Homodimer (AID 2283349).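 Note: hits raise fluorescence above DMSO for agonists and antagonists alike.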 The essentials:
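HEK293T cells stably expressing the human ER alpha ligand-binding domain (aa 310-547) as a homodimer PCA were dosed for 24 hours. Fluorescence intensity was read by laser scanning cytometry, and gain of signal was fitted relative to DMSO vehicle.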

The target is the same in experiment [8]. The experiment in a line: OT_ER_ERaERa_0480: Odyssey Thera (OT) 8-hour HEK293T Protein-Complementation Assay for Estrogen Receptor-alpha/-alpha Homodimer (AID 2283351).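 Note: rise in fluorescence from reassembled reporter fragments on ERα LBD homodimer in nucleus or whole cell.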 The essentials:
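HEK293T, stable ERα LBD (aa 310-547) PCA homodimer; 8 h compound exposure; fluorescence intensity, laser scanning cytometer; positive fitting direction, DMSO baseline.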

In experiment [9] the target is T1, Estrogen receptor (Homo sapiens) + Estrogen receptor beta (Homo sapiens) (UniProt P03372+Q92731). As to the kind of experiment: OT_ER_ERaERb_0480: Odyssey Thera (OT) 8-hour HEK293T Protein-Complementation Assay for Estrogen Receptor-alpha/-beta Heterodimer (AID 2283352). The essentials: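 Fluorescence intensity readout from a protein-fragment complementation reporter in HEK293T; ER-alpha/ER-beta LBD heterodimer. Dosing 8 h. Gain-of-signal fit relative to DMSO negative control; laser scanning cytometry of whole-well cell population.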

Experiment [10] addresses T1, Estrogen receptor (Homo sapiens) + Estrogen receptor beta (Homo sapiens). The experiment in a line: OT_ER_ERaERb_1440: Odyssey Thera (OT) 24-hour HEK293T Protein-Complementation Assay for Estrogen Receptor-alpha/-beta Homodimer (AID 2283356).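 Note: heteromer of ER alpha and ER beta binding domains; hits raise reporter fluorescence and both agonists and antagonists give an increase.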 Summed up: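 Readout: mean fluorescence intensity in nucleus (agonists) or nucleus plus cytoplasm (antagonists), read by laser scanning cytometer after 24 h compound exposure of HEK293T cells carrying ERα/ERβ LBD fragment-complementation constructs; DMSO baseline.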

Experiment [11] concerns the target Estrogen receptor beta (Homo sapiens) (UniProt Q92731). The experiment in a line: OT_ER_ERbERb_0480: Odyssey Thera (OT) 8-hour HEK293T Protein-Complementation Assay for Estrogen Receptor-beta/-beta Homodimer (AID 2283357).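 Note: active means signal gain over DMSO baseline.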 Summed up:
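Fluorescence intensity, nuclear for agonists and nuclear plus cytoplasmic for antagonists, was quantified by laser scanning cytometry versus vehicle after 8 h treatment. The cells were HEK293T stably carrying ER beta LBD fragment-complementation partners.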

The target of experiment [12] is Androgen Receptor/SRC-1 Co-activator, AR (gene 367) (UniProt P10275). The experiment in a line: OT_AR_ARSRC1_0960: Odyssey Thera (OT) 16-hour HEK293T Protein-Complementation Assay for Androgen Receptor/SRC-1 Co-activator (AID 2283353).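 Note: actives raise the signal above DMSO so potency reflects increased AR and SRC-1 complex.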 The essentials: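 Split-Venus PCA, AR/SRC-1 fusions, stable HEK293T; 16 h compound exposure; imaged at 488 and 635 nm; N/C ratio (488 nm channel), min 400 cells/image; positive-direction fit, DMSO baseline.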

Experiment [13] has the same target. As to the kind of experiment: OT_AR_ARSRC1_0480: Odyssey Thera (OT) 8-hour HEK293T Protein-Complementation Assay for Androgen Receptor/SRC-1 Co-activator (AID 2283354).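 Note: hits raise the complementation signal above DMSO so AC50 marks enhancers.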 The essentials: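 HEK293T cells stably expressing AR and SRC-1 fused to Venus YFP fragments, imaged 8 h after dosing. Complementation fluorescence scored as nuclear/cytoplasmic ratio at 488 nm in at least 400 cells per image; gain fitted versus DMSO.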

Records with an inconclusive call do not appear. The source made the active and inactive calls. Rule for the calls: active = hit-call score of the fitted dose curve at least 0.9, where 1 is the maximum; inconclusive = response in the unintended direction; inactive = score below 0.9.

Chain of Estrogen receptor (Homo sapiens) (P03372 whole entry, looked up, the tested form may be a part): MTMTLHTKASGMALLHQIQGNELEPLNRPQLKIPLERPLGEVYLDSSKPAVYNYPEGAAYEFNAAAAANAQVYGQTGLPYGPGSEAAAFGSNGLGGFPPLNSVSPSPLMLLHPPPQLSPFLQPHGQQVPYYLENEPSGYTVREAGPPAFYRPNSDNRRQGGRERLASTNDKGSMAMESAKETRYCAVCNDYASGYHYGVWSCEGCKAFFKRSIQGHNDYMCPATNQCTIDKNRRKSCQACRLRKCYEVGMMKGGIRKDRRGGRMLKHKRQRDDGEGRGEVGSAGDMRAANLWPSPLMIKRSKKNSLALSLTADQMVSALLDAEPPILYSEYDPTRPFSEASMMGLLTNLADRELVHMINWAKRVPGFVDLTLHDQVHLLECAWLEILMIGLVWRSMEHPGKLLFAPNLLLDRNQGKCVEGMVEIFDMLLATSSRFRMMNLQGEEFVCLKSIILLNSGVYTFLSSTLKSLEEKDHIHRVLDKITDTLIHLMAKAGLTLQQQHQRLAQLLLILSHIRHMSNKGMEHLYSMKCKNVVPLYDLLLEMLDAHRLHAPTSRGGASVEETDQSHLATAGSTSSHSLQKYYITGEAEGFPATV
T1 sequence (P03372 whole entry, looked up, the tested form may be a part): as above
T1 sequence (Q92731 whole entry, looked up, the tested form may be a part): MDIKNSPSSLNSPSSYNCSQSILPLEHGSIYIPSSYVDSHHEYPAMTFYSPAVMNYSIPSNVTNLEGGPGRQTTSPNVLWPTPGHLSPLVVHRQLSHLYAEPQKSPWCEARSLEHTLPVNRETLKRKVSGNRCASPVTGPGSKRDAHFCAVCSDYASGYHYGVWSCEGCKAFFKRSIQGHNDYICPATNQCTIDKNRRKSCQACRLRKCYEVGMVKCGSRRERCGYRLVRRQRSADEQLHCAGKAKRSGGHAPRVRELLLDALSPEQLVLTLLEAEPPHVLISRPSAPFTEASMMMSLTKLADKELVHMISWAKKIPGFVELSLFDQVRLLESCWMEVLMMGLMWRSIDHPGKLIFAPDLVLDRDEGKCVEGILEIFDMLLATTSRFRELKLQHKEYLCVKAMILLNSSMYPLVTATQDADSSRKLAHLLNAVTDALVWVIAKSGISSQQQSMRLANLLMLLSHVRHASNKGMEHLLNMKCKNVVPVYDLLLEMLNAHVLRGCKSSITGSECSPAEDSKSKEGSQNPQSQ
Chain of Androgen Receptor/SRC-1 Co-activator, AR (gene 367) (P10275 whole entry, looked up, the tested form may be a part): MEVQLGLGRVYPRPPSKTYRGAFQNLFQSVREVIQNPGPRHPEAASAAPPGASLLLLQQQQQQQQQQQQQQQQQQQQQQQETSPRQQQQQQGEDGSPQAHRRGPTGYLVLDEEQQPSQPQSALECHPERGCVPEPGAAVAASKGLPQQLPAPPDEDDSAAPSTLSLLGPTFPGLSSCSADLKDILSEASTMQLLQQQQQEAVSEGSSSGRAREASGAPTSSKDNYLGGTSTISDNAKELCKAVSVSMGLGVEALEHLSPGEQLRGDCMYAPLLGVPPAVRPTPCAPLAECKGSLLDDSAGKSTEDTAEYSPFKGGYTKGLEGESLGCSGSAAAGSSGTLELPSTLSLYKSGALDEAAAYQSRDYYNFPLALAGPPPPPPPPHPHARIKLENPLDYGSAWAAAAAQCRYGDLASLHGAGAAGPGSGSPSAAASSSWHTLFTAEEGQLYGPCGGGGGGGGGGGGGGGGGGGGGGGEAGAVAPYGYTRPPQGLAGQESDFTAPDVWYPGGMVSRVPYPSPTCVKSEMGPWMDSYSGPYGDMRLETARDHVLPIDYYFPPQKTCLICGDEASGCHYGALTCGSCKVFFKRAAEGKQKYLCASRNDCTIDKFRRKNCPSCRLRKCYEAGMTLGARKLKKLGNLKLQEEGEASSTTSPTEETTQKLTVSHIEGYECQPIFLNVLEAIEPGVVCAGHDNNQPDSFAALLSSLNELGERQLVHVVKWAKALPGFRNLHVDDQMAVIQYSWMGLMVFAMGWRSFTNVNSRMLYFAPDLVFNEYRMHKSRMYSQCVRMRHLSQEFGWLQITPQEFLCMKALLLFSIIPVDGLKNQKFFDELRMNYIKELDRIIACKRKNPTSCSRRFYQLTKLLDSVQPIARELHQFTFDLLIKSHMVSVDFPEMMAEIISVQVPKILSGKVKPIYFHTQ
Chain of Estrogen receptor beta (Homo sapiens) (Q92731 whole entry, looked up, the tested form may be a part): as the sequence (Q92731 whole entry, looked up, the tested form may be a part) above
Chain of human Dopamine Transporter (DAT), SLC6A3 (gene 6531) (Q01959 whole entry, looked up): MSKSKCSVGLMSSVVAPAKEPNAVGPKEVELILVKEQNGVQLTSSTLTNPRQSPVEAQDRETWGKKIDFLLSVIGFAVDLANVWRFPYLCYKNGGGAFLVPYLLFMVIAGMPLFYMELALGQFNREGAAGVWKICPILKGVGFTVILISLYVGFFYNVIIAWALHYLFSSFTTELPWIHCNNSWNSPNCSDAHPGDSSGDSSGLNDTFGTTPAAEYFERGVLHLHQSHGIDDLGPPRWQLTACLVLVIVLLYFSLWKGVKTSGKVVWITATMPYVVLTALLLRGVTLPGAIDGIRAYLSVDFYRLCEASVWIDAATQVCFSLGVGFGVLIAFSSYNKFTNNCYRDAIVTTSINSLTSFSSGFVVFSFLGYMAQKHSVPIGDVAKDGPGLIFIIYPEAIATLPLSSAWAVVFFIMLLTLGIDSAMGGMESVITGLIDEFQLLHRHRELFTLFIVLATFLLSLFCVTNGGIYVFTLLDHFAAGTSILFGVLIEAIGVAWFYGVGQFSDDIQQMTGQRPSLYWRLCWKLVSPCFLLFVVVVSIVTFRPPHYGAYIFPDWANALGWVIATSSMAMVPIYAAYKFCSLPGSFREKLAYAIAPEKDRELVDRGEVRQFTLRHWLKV
Chain of rat Mineralocorticoid Receptor (MR), Nr3c2 (gene 25672) (P22199 whole entry, looked up): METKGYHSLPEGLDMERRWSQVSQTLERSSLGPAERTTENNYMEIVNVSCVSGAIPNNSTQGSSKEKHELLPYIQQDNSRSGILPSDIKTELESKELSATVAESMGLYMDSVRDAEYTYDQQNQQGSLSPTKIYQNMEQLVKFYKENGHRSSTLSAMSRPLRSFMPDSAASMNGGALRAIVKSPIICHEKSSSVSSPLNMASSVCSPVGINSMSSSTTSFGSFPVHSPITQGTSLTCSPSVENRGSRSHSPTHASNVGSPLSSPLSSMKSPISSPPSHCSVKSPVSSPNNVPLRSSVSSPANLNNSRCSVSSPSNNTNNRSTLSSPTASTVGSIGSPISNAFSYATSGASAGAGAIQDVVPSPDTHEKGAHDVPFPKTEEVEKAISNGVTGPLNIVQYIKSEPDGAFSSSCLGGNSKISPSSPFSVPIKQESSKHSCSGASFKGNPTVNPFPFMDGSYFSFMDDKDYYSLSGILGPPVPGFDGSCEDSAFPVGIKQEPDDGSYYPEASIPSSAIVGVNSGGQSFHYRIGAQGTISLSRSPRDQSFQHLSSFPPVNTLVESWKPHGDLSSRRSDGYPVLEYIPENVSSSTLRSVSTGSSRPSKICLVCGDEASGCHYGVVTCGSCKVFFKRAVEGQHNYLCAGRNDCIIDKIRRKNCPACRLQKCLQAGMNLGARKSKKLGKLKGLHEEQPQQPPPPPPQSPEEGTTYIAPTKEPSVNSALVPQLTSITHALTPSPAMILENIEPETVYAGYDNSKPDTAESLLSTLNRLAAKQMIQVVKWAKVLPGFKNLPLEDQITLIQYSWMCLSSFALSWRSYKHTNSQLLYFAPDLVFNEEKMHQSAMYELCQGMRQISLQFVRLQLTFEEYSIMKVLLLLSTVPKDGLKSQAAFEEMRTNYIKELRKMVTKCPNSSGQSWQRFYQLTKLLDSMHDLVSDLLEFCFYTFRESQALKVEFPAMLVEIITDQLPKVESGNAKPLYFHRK
Chain of human Thyroid Receptor Alpha (TRa), THRA (gene 7067) (P10827 whole entry, looked up): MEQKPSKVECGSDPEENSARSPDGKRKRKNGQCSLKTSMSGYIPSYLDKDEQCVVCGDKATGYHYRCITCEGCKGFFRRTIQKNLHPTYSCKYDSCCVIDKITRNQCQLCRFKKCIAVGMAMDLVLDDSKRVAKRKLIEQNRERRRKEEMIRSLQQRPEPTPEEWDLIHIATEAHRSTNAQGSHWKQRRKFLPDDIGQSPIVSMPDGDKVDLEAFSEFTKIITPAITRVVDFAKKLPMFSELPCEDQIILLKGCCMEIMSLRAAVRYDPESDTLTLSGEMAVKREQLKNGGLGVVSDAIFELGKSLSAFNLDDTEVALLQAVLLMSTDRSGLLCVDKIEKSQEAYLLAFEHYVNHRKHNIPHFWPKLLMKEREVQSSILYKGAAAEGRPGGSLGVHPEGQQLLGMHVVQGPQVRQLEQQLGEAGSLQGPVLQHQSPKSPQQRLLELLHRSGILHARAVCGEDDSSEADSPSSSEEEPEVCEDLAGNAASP
Chain of rat Serotonin Transporter (SERT), Slc6a4 (gene 25553) (P31652 whole entry, looked up): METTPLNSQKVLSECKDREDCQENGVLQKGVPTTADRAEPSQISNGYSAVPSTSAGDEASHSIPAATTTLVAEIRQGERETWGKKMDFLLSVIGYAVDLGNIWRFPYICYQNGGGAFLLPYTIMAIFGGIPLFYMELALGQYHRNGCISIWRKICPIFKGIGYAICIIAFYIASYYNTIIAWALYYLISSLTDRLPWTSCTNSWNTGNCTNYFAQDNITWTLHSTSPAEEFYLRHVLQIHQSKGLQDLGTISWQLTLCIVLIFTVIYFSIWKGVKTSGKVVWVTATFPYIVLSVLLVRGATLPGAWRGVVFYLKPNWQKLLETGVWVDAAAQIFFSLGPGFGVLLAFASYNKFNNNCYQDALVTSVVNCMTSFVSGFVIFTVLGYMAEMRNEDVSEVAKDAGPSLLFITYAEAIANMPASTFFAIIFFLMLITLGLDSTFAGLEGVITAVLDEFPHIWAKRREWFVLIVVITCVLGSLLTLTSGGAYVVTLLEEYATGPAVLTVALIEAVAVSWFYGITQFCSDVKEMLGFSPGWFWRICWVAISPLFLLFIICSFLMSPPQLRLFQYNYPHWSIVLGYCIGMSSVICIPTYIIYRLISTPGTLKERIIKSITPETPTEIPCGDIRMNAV

As for `Oc1ccc(/C=C/c2cc(O)cc(O)c2)cc1`, the result in [1] and in [4] was inactive. Also, the AC50 – broadly, the concentration giving half of the maximal activity seen – was 6.63 µM (active) in [2] and 4.8 µM (active) in experiment [3].
`CCCCC/C=C\C/C=C\CCCCCCCC(=O)O`: in experiment [5], the outcome was inactive.
The same measure, in the same setting: next, `CC(C)c1ccc(O)c(C(C)C)c1`: “inactive”.
As to `Oc1ccc(-c2ccccc2)c(Cl)c1`, the AC50 in [6] is 16.3 µM (active).
Turning to `COC(OC)(C(=O)c1ccccc1)c1ccccc1`, the AC50 in [2] is 18 µM (active).
As for `CC1(C)[C@@H]2CC[C@@]1(C)C(=O)C2`, the outcome in experiment [7], in experiment [8], in experiment [9], in experiment [10] and in experiment [11] was inactive.
For the molecule `CC(C)c1cc(C(C)C)cc(C(C)C)c1`, the result in experiment [7], in experiment [8], in experiment [9], in experiment [10] and in experiment [11] was inactive.
On to `CCOC(=O)c1ccc(C)cc1`, for which the molecule was classed as inactive in [7], in experiment [8], in [9] and in experiment [10].
With `CC1=CCC2CC1C2(C)C` (stereo not given), the result in [7], in [8], in experiment [9], in experiment [10] and in experiment [11] was inactive.
For the molecule `CCCCCCCCCCCCCC(=O)OC(C)C`, the result in experiment [7], in experiment [8], in experiment [9], in experiment [12], in experiment [13] and in experiment [10] was inactive.
Take `CCOC(=O)C1=NOC(c2ccccc2)(c2ccccc2)C1`: the molecule was classed as inactive in experiment [7], in experiment [8], in experiment [9], in experiment [10] and in [11].
On to `CCCCCCC=O`, for which the call in experiment [7] and in experiment [8] was inactive.
On to `CCCCNS(=O)(=O)c1ccccc1`, for which the molecule was classed as inactive in [7], in experiment [8], in experiment [9], in [10] and in experiment [11].
In the case of `CCCCC(CC)COS(=O)(=O)O` (stereo not given), the outcome in experiment [7], in experiment [8], in experiment [9] and in experiment [10] was inactive.
`CC(C)(C)C1CCC(=O)CC1`: the result in experiment [7], in experiment [8], in experiment [9], in [10] and in experiment [11] was inactive.
For `CCCCOCCOC(=O)COc1ccc(Cl)cc1Cl`, the result in [7], in [8], in experiment [9] and in experiment [10] was inactive.
With `CC(C)(C)NC(=O)[C@H]1CC[C@H]2[C@@H]3CC[C@H]4NC(=O)C=C[C@]4(C)[C@H]3CC[C@]12C`, the AC50 in [7] is 75 µM (active). Besides, in experiment [8], the call was inactive.
As for `CCC(C)(O)CCCC(C)C` (stereo not given), the molecule was classed as inactive in experiment [7] and in experiment [8].
As for `CC1=CC=C(C(C)C)CC1`, in experiment [7], the AC50 is 31.5 µM (active). Further, in experiment [8], the molecule was classed as inactive.
Take `CCC1COC(=O)O1` (stereo not given): the result in experiment [7] and in [8] was inactive.
In the case of `CC(=O)OC(C)c1ccccc1` (stereo not given), the outcome in experiment [7], in experiment [8], in experiment [9], in [10] and in experiment [11] was inactive.
Consider `CCCCNC(=S)NCCCC`, for which the molecule was called inactive in [7], in experiment [8], in experiment [9], in [10] and in experiment [11].
On to `Cc1ccc(C)c(OCCCC(C)(C)C(=O)O)c1`, for which the molecule was classed as inactive in [7], in experiment [8], in experiment [9], in [12], in [13] and in experiment [1]. In experiment [10], the result was inactive.
Regarding `C=C[C@@]1(C)CC(=O)[C@]2(O)[C@@]3(C)[C@@H](O)CCC(C)(C)[C@@H]3[C@H](O)[C@H](OC(C)=O)[C@@]2(C)O1`, the result in experiment [7], in experiment [8], in experiment [9] and in experiment [11] was inactive. Further, in experiment [10], the AC50 is 36.1 µM (active).
As to `CCCCCCCCCC(C)=O`, the result in experiment [7], in experiment [9], in experiment [12], in experiment [13], in experiment [10] and in experiment [11] was inactive. Further, in [8], the AC50 is 68.5 µM (active).
In the case of `CCCCc1ccc(Cl)cc1`, the call in experiment [7], in [8], in experiment [9], in experiment [10] and in [11] was inactive.
Consider `CC(C)COC(=O)CC(C(=O)OCC(C)C)S(=O)(=O)O` (stereo not given), for which the result in experiment [7], in [8], in experiment [9], in experiment [10] and in experiment [11] was inactive.
Regarding `C/C=C/C=C/CCCCCCCO`, the result in experiment [7] and in experiment [8] was inactive.
`CCOC(=O)c1ccccc1C`: the outcome in experiment [7], in experiment [8], in [9], in experiment [10] and in [11] was inactive.
As for `C[Si]1(C)O[Si](C)(C)O[Si](C)(C)O[Si](C)(C)O[Si](C)(C)O1`, the AC50 in experiment [7] was 50 µM (active). The molecule was classed as inactive in experiment [8].
In the case of `CCC[Si](OC)(OC)OC`, the molecule was classed as inactive in experiment [7], in experiment [8], in [9], in experiment [12], in experiment [13] and in [10]. Moreover, in [11], the molecule was classed as inactive.
With `CCCCCCCCC(CO)CCCCCC` (stereo not given), the call in experiment [7], in experiment [8], in experiment [9], in experiment [10] and in experiment [11] was inactive.
In the case of `O=C(O)c1ccc2c(c1)C(=O)OC2=O`, the result in [7], in [8], in [9], in [12], in experiment [10] and in experiment [11] was inactive.
Turning to `CC(=O)OC1CCCCC1C(C)(C)C` (stereo not given), the molecule was called inactive in experiment [7], in [8], in [9], in [12], in [13] and in experiment [10]. Moreover, the molecule was classed as inactive in [11].
Regarding `O=C(O)/C=C/c1ccccc1`, the half-maximal activity concentration (AC50) in experiment [7] is 34.2 µM (active). In addition, the molecule was classed as inactive in [8].
As to `CCc1occc(=O)c1O`, the molecule was classed as inactive in [7] and in [8].
As to `COC(=O)c1ccccc1C`, the result in experiment [7], in experiment [8], in experiment [9] and in experiment [10] was inactive.
With `C=C[Si](OCCOC)(OCCOC)OCCOC`, the molecule was classed as inactive in experiment [7] and in experiment [8].
As for `COc1ccc(C(=O)c2ccccc2)c(O)c1`, the AC50 in experiment [7] is 66.7 µM (active); in experiment [8], 58.4 µM (active); in experiment [9], 31 µM (active); in experiment [10] it was 58.7 µM (active); in experiment [11], 50 µM (active); in experiment [3], 16.4 µM (active). Also, the call in experiment [12] and in experiment [13] was inactive.
Consider `CC(=O)c1ccccc1O`, for which the molecule was classed as inactive in experiment [7] and in [8].
Take `Cc1c(C(=O)c2c[nH]n(C)c2=O)ccc(S(C)(=O)=O)c1C1=NOCC1`: the result in [7], in [8], in experiment [9], in experiment [12], in experiment [10] and in experiment [11] was inactive.
